The source of these data is PubChem BioAssay AID488838 (National Center for Advancing Translational Sciences (NCATS), 2010).

Inconclusive results are not listed. The source made the active and inactive calls. Calls follow the shape of the dose curve; as a rule, active = well fitted inhibition curve with a large enough effect; inconclusive = small, poorly fitted or top-dose-only effect; inactive = flat fitted curve, though single readings scatter.

This test deals with Luciferin 4-monooxygenase (Photinus pyralis) (UniProt P08659). Kind of test: Counterscreen Assay for Enhancers of SMN2 Splice Variant Expression: Interaction with Luciferase Reporter for Further Probe SAR. The following applies: purified firefly luciferase, luminescence, 5 min; series mostly up to 57.5 µM; activity change, negative = inhibition: at the top concentration. An excerpt: NIH Chemical Genomics Center [NCGC] NIH Molecular Libraries Probe Production centers Network [MLPCN] MLPCN Grant: R03 MH084179-01 Assay Submitter (PI): Elliot Androphy NCGC Assay Overview: Spinal muscular atrophy (SMA) is caused by insufficient levels of the survival motor neuron protein SMN. The SMN locus on chromosome 5q13 contains two inverted copies of SMN called SMN1 and SMN2 which are 99% identical at the amino acid level. SMN1 is a fully functional protein and SMN2 skips exon 7 90% of the time. Skipping of exon 7 produces non-functional protein product. 10% of the SMN2 protein includes exon 7 and is fully functional. In the SMA disease state, mutations in the SMN1 locus are the cause of the disease state. Because only 10% of SMN2 is of the fully functional form, it is not sufficient to overcome the deficiency produced by the loss of the SMN1 product. A therapy that either increases the amount of SMN2 product made increases the inclusion of exon 7 has been proposed for the treatment of SMA. We have designed an assay to identify small molecules that can increase the amount of functional SMN2 product by appending a luciferase reporter gene after the native SMN2 gene, such that inclusion of exon 7 in the expressed product places the luciferase sequence in frame, thus generating functional luciferase enzyme. One potential source of false positives in the primary screening assay is stabilization of the reporter luciferase via direct binding. This assay attempts to identify such compounds by screening directly for luciferase activity in the absence of the cellular system.
Luciferin 4-monooxygenase (Photinus pyralis), sequence (P08659 whole entry, looked up, canonical isoform): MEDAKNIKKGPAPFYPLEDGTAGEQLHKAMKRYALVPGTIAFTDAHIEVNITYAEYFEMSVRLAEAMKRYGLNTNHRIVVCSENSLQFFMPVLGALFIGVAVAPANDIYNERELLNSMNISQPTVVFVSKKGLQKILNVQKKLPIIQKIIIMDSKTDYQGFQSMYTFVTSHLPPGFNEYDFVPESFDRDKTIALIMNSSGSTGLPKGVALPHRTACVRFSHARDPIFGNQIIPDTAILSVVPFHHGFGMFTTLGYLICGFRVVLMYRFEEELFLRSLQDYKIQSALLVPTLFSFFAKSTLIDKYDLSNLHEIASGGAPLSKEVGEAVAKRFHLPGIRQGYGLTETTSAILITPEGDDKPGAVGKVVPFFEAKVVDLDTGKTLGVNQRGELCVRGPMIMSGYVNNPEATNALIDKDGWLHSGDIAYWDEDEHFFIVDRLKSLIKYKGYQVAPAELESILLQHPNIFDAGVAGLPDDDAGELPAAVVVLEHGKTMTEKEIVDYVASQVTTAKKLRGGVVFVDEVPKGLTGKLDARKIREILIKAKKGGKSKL
NCGC Assay Protocol Summary: The primary screen utilizes a luciferase reporter gene assay, combining the promoter and splicing based cassettes in tandem with the major portion of the native SMN1 cDNA, and then transfected into HEK293 cells. Compounds that modulate luciferase signal presumably modulate expression of […]. In this assay, we utilize purified firefly luciferase in lieu of a cellular reporter to identify compounds interacting directly with luciferase in the primary screen. Sequence, Parameter, Value, Description (1) Reagent, 2.5 uL, Enzyme in buffer (note A) (2) Compound, 23 nL, From stock solutions (3) Time, 5 minutes, Room temp (4) Reagent#2.5 ul, Luciferase detection reagent (note B) (5) Detector, 1 sec integrate, Luminescent read on Viewlux (note C) Sigma enzyme (1 mg) considered to be MW 61,000 diluted in 357 ul assay buffer to 50 uM stock. A - Enzyme and buffer consists of 50 mM Tris-acetate pH 7.6, 10 mM Mg acetate 0.05% BSA, 0.01% Tween and 5 nM firefly luciferase B - Detection reagent = britelite plus diluted 1:10 in PBS C - Viewlux settings were 1 second integration medium sensitivity Keywords: Spinal muscular atrophy, SMA, SMN2, high throughput screening, MLSMR, MLPCN, NIH Roadmap, qHTS and NCGC
(The purpose of a counterscreen is to sort out artefacts and off-target activity.)
With `COc1ccc(-c2cnc(N3CCC(C(N)=O)CC3)s2)cc1OC`, the “activity change, negative = inhibition” value was -15.6% (inactive). Still for that read-out and setting: the result for `CN(C)c1cccc(-c2cc(N3CCC(C(N)=O)CC3)ncn2)c1` reads -20% (inactive). The same measure, in the same setting: the result for `NC(=O)C1CCN(c2nnc(-c3ccc(Br)cc3)s2)CC1` reads -22.2% (inactive).

`NC(=O)C1CCN(c2nc(-c3cccc4sc5ccccc5c34)cs2)CC1`: the Potency is 31.8 µM (active). On to `O=C(c1ccco1)N1CCN(c2nc(-c3ccc(Br)cc3)cs2)CC1`, for which the “activity change, negative = inhibition” value was -11.1% (inactive). Regarding `O=C(O)C1CCN(c2ncc(-c3ccc4c(c3)OCCCO4)s2)CC1`, the Potency was 0.005 µM (active). On to `NC(=O)C1CCN(c2nccc(Cl)n2)CC1`, for which the “activity change, negative = inhibition” value was -14.5% (inactive). On to `Brc1ccc(-c2csc(N3CCNCC3)n2)cc1`, for which the “activity change, negative = inhibition” value was -8.89% (inactive). The same measure, in the same setting: in the case of `CN(C)c1cccc(-c2nccc(N3CCC(C(N)=O)CC3)n2)c1` it was -19.7% (inactive).

Regarding `NC(=O)C1CCN(c2ncc(-c3ccc4c(c3)OC(F)(F)O4)s2)CC1`, the Potency was 16 µM (active). For the compound `N#Cc1ccc(-c2csc(N3CCC(C(N)=O)CC3)n2)cc1`, the “activity change, negative = inhibition” value is -17.5% (inactive). In the case of `NC(=O)C1CCN(c2ncc(-c3ccc(Br)cc3)s2)CC1`, the Potency is 4.01 µM (active). As for `CS(=O)(=O)N1CCN(c2nc(-c3ccc(Br)cc3)cs2)CC1`, the “activity change, negative = inhibition” value was -14.8% (inactive). Consider `CN(C)C(=O)C1CCN(c2nc(-c3ccc(Br)cc3)cs2)CC1`, for which the Potency is 8 µM (active). The same measure, in the same setting: in the case of `COc1cccc(-c2csc(N3CCC(C(N)=O)CC3)n2)c1` it was 25.3 µM (active); in that of `CN(C)c1cccc(-c2cnc(N3CCC(c4ncc[nH]4)CC3)s2)c1`, 20.1 µM (active); in that of `NC(=O)C1CCN(c2nnc(-c3ccc4c(c3)OCCCO4)s2)CC1`, 3.57 µM (active).

With `O=C(C1CCN(c2nc(-c3ccc(Br)cc3)cs2)CC1)N1CCNCC1`, the “activity change, negative = inhibition” value is 9.84% (inactive).

`CC(C)Oc1cccc(-c2cnc(N3CCC(C(N)=O)CC3)s2)c1`: the Potency was 0.8 µM (active). Take `CN(C)c1ccc(-c2csc(N3CCC(C(N)=O)CC3)n2)cc1`: the “activity change, negative = inhibition” value is -29% (inactive). Same read-out and setting: the result for `COc1ccccc1-c1csc(N2CCC(C(N)=O)CC2)n1` reads -21.1% (inactive). Regarding `O=C(Nc1ccccc1)C1CCN(c2ncc(-c3ccc4c(c3)OCCCO4)s2)CC1`, the Potency was 4.01 µM (active).

As for `NC(=O)C1CCN(c2ncc(Br)cn2)CC1`, the “activity change, negative = inhibition” value is -12.9% (inactive).

For the compound `O=C(O)C1CCN(c2nc(-c3ccc(Br)cc3)cs2)CC1`, the Potency is 1.42 µM (active). Same read-out and setting: the result for `CC(C)Oc1cccc(-c2ccnc(N3CCC(C(N)=O)CC3)n2)c1` reads 10.1 µM (active). For the compound `CCOc1ccc(-c2csc(N3CCC(C(N)=O)CC3)n2)cc1`, the “activity change, negative = inhibition” value is -29.5% (inactive). As to `CC(=O)N1CCN(c2nc(-c3ccc(Br)cc3)cs2)CC1`, the Potency is 0.8 µM (active). With `NC(=O)C1CCN(c2nc(-c3ccc(OC(F)(F)F)cc3)cs2)CC1`, the “activity change, negative = inhibition” value was -19.4% (inactive). On the same count and under the same terms, in the case of `Cc1cnc(N2CCC(C(N)=O)CC2)nc1-c1cccc(N(C)C)c1` it was -6.67% (inactive). In the case of `Brc1ccc(-c2csc(N3CCC(c4nn[nH]n4)CC3)n2)cc1`, the Potency was 16 µM (active). The same measure, in the same setting: the result for `NC(=O)C1CCN(c2ncc(-c3ccc4c(c3)OCO4)s2)CC1` reads 3.18 µM (active); that for `CN(C)c1cccc(-c2cnc(N3CCC(C(N)=O)CC3)nc2)c1`, 11.3 µM (active). On the same count and under the same terms, the result for `NC(=O)C1CCN(c2nc(-c3ccc(C(F)(F)F)cc3)cs2)CC1` reads 20.1 µM (active). For the compound `NC(=O)C1CCN(c2ncc(Br)s2)CC1`, the “activity change, negative = inhibition” value is -22.6% (inactive).

With `NC(=O)C1CCN(c2ncc(-c3ccc4c(c3)OCCCO4)s2)CC1`, the Potency was 2.84 µM (active). On the same count and under the same terms, the result for `Cc1ccc(-c2cnc(N3CCC(C(N)=O)CC3)s2)cc1` reads 5.05 µM (active). Still for that read-out and setting: the result for `Cc1ccc(-c2nnc(N3CCC(C(N)=O)CC3)s2)cc1` reads 16 µM (active). For `NC(=O)C1CCN(c2nc(-c3cccc(C(F)(F)F)c3)cs2)CC1`, the “activity change, negative = inhibition” value was -27.4% (inactive).

`NC(=O)C1CCN(c2nc(-c3ccc4c(c3)OCO4)cs2)CC1`: the Potency was 28.4 µM (active). Take `CN(C)c1cccc(-c2ncnc(N3CCC(C(N)=O)CC3)n2)c1`: the “activity change, negative = inhibition” value is -22.2% (inactive).
